Pf growth 48h: inhibits P. falciparum growth in the first generation, 48 h. P. falciparum luciferase growth in erythrocytes, 48 h. Potency, µM (top dose mostly 28.7 µM), inactives show at the highest dose activity change, negative = inhibition, actives largely listed as inhibitors. 310,000 compounds, 5.9% hits; note: potency is the fitted concentration of half-maximal effect
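A one-generation exposure of luciferase-tagged malaria parasites in RPMI 1640/Albumax erythrocyte culture, 37 C and 5% CO2. Inhibition is inferred from decreased luminescence after adding detection reagent.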
HCV inhibitor: HCV inhibition. Huh7.5.1 HCVcc-Cre infection, luciferase reporter, 44 h. Potency, µM (doses to about 41.8 µM), for inactives: at the highest dose activity change, negative = inhibition, actives largely listed as inhibitors. 340,000 compounds, 3.4% hits. AID 651820; note: potency is the fitted concentration of half-maximal effect
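Whole-lifecycle infectious HCVcc-Cre system; cells 1,000/well, compound then virus (~0.5 moi) added 4 h after plating, 44 h culture. Luciferase read 15 sec following 15 min substrate incubation, room temp.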
HCMV antiviral: blocks human cytomegalovirus replication | HFF cells, HCMV-luciferase reporter, 72 h; stronger effect = lower value | activity change, negative = inhibition, % at 57.5 µM | 410,000 compounds, 4.5% hits; in the data active = activity change below about -60%; inconclusive = no clear call, values can overlap the other calls; inactive = above about -39%
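Two compound doses tested in HFFs infected with HCMV-luciferase, MOI 1 PFU/cell, 72 h at 37C. Lysate luminescence read with OneGlo; data normalized against buffer-only and 10uM Salinomycin inhibitor controls.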
Pf growth 96h: P. falciparum growth inhibition at 96 hour, primary screen for plastid delayed-death inhibitors | P. falciparum luciferase reporter growth, 96 h | Potency, µM (doses to about 28.7 µM), for inactives: at the top dose activity change, negative = inhibition, most hits filed as inhibitors | 320,000 compounds, 6.9% hits | AID 504834; note: potency is the fitted concentration of half-maximal effect
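Cell-based qHTS: luciferase-tagged P. falciparum in erythrocytes (2% hematocrit, 0.05% parasitemia final) incubated with compounds for 96 hours, 37 C, 5% CO2; luciferase detection reagent then added and luminescence measured.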
Active calls of the source: *; ! = a repeat was not active. Rows were chosen to be rich in hits. Some 13% of all compounds tested hit in one or more screens of this group. Unless noted, calls come from the whole dose curve; as a rule, active = well fitted inhibition curve with a large enough effect; inconclusive = small, poorly fitted or top-dose-only effect, or another doubt; inactive = no such curve, though single readings can be large or run the other way. % is set by controls: 0 for no effect and ±100 for the full control effect.

Results for COc1cc([C@H]2NC(=O)C[C@@H]2C(=O)O)ccc1OC(C)C ?
HCMV antiviral: -13

Results for COc1cc(C(=O)N/N=C/c2ccsc2C)cc(OC)c1OC ?
Pf growth 48h: -19%; HCV inhibitor: inconclusive; HCMV antiviral: -79*; Pf growth 96h: inconclusive

How did CCCN1Cc2cccc(C(=O)Nc3ccc(-c4nc5ccccc5[nH]4)cc3)c2C1=O do in these assays?
Pf growth 48h: 2.3µM*; HCV inhibitor: inconclusive; HCMV antiviral: inconclusive; Pf growth 96h: -13%

Results for CCc1cccc2[nH]c3cc([N+](=O)[O-])ccc3c12 ?
Pf growth 48h: inconclusive; HCV inhibitor: inconclusive; HCMV antiviral: -61*; Pf growth 96h: inconclusive

What do the screens show for `C=C1C(=O)O[C@@H]2C[C@@H](C)[C@@H]3C=CC(=O)[C@@]3(C)[C@@H](OC(C)=O)[C@H]12`?
Pf growth 48h: 2.1µM*; HCV inhibitor: 2.8µM*; HCMV antiviral: -99*; Pf growth 96h: 2.9µM*

How did O=C(Nc1cccc(-n2cnnn2)c1)c1cccc(Cl)c1 do in these assays?
Pf growth 48h: -3%; HCV inhibitor: 5%; HCMV antiviral: 0; Pf growth 96h: 18%

How did COc1ccc(/C=N/NC(=O)c2nc(-c3ccccc3)cc(-c3ccccc3)n2)cc1 do in these assays?
Pf growth 48h: 20%; HCV inhibitor: 10µM*; HCMV antiviral: inconclusive; Pf growth 96h: 80%

What do the screens show for `CC1CCc2nc3ncn(CC(=O)Nc4cccc(C#N)c4)c(=O)c3cc2C1` (centres undefined)?
HCMV antiviral: -5

How did CCOC(=O)[C@H]1[C@H]2COc3ccc(C)cc3[C@@H]2N2C(=O)CN(Cc3ccccc3)C(=O)[C@@]12C do in these assays?
Pf growth 48h: inconclusive; HCV inhibitor: -12%; HCMV antiviral: 44; Pf growth 96h: inconclusive

Results for COCCn1c(=O)[nH]c2cc(C(=O)N3CCN(c4cccc(C(F)(F)F)c4)CC3)ccc2c1=O ?
Pf growth 48h: inconclusive; HCV inhibitor: inconclusive; HCMV antiviral: -9; Pf growth 96h: 12µM*

How did COc1cccc(CNC(=O)c2ccc(-c3nc(CSc4ccccc4)c(C)o3)cc2)c1 do in these assays?
HCMV antiviral: 9

How did CC1=C(C(=O)OC2CCCCCC2)C(c2ccc(Cl)cc2Cl)CC(=O)N1 (centres undefined) do in these assays?
HCMV antiviral: -31

Results for COc1ccc(Nc2nc(N)nc(CN3CCc4ccccc4C3)n2)cc1 ?
HCV inhibitor: -8%; HCMV antiviral: -36; Pf growth 96h: 13%

How did CC1CCN(c2nc3ccc(C(=O)NCc4ccccc4Cl)cc3s2)CC1 do in these assays?
HCMV antiviral: 18

What do the screens show for `O=C(NC1CCCCC1)c1cc2ccccc2cc1O`?
Pf growth 48h: 5.2µM*; HCV inhibitor: -28%; HCMV antiviral: 0; Pf growth 96h: 1.9µM*

What do the screens show for `CCCCOC(=O)c1ccc(OC(=O)c2sc3ncn(Cc4cccc(F)c4)c(=O)c3c2C)cc1`?
HCMV antiviral: -1

Results for Cc1ccc2c(c1)Cc1c(nc(-c3ccc(F)cc3)nc1SCC(=O)N1CCCCC1)O2 ?
HCMV antiviral: -13

Results for O=C1CC(c2ccc3c(c2)OCO3)CN1 (centres undefined) ?
Pf growth 48h: 23%; HCV inhibitor: 27%; HCMV antiviral: 3; Pf growth 96h: inconclusive

How did CCCCCn1c(=NC(=O)c2ccco2)c(C(=O)OCC)cc2c(=O)n3ccccc3nc21 do in these assays?
Pf growth 48h: -38%; HCV inhibitor: inconclusive; HCMV antiviral: -32; Pf growth 96h: 15µM*

What do the screens show for `Cc1cc(Nc2cccc(Cl)c2)nc2ccc(NC(=O)c3cncc(Br)c3)cc12`?
HCMV antiviral: -100*

How did N#Cc1c(N)nc2c(c1-c1cccnc1)CCCCC2 do in these assays?
Pf growth 48h: inconclusive; HCV inhibitor: -16%; HCMV antiviral: -62*

What do the screens show for `CC(CN(C)C)C(C)(O)Cc1ccc(Cl)cc1` (centres undefined)?
Pf growth 48h: -4%; Pf growth 96h: 2%

Results for CN(C)c1ccc(CN(C(=O)c2ccccc2Br)C2CCS(=O)(=O)C2)cc1 (centres undefined) ?
Pf growth 48h: -13%; HCV inhibitor: 3%; HCMV antiviral: -13; Pf growth 96h: 13µM*

Results for O=C(Nc1cc(S(=O)(=O)N2CCOCC2)ccc1N1CCCC1)C1CC1 ?
Pf growth 48h: -9%; HCV inhibitor: -1%; HCMV antiviral: -4; Pf growth 96h: 15%

Results for COc1ccc(S(=O)(=O)NCCc2sc(-c3cccnc3)nc2C)c(F)c1 ?
HCMV antiviral: -5

How did Cc1ccc(C)c(NC(=O)C(Sc2nc3ccccc3c(=O)n2CC(C)C)c2ccccc2)c1 (centres undefined) do in these assays?
Pf growth 48h: 3.7µM*; HCV inhibitor: -15%; HCMV antiviral: -24; Pf growth 96h: 2.6µM*

What do the screens show for `Cc1ccc(NCC(=O)Nc2ccc(F)c(Cl)c2)cc1S(=O)(=O)N1CCOCC1`?
HCMV antiviral: -61*

What do the screens show for `Cc1n(C)c2cc(Cl)ccc2[n+]1Cc1ccccc1`?
Pf growth 48h: 2.9µM*; HCV inhibitor: 3%; HCMV antiviral: -60*; Pf growth 96h: 22%

What do the screens show for `Cc1ccc(F)cc1NC(=S)NCCc1ccccc1`?
Pf growth 48h: -21%; HCV inhibitor: 10µM*; HCMV antiviral: -38; Pf growth 96h: 3%

What do the screens show for `N#CCCN(Cc1ccccc1)C(C(=O)NC1CCCCC1)c1cc2ccccc2o1` (centres undefined)?
HCMV antiviral: -60*

What do the screens show for `COc1ccc(C(=O)Nc2ccc(-c3ccc(C)o3)cc2)cc1S(=O)(=O)N1CCOCC1`?
Pf growth 48h: inconclusive; HCV inhibitor: 2.5µM*; HCMV antiviral: -96*

Results for CCOC(=O)c1sc(NC(=O)c2cc(CC)on2)c(C(=O)OCC)c1C ?
HCMV antiviral: -3

What do the screens show for `CC(C)Oc1ccc(CN2CCCC(CO)(Cc3ccc(F)cc3)C2)cc1` (centres undefined)?
Pf growth 48h: inconclusive; HCV inhibitor: inconclusive; HCMV antiviral: 7; Pf growth 96h: 10%

How did COCCNC(=O)c1[nH]c2cc(C)ccc2c1Sc1ccc(Cl)cc1 do in these assays?
HCMV antiviral: -2

How did CCCCC(CC)CNC(=O)c1ccc2c(=O)n(Cc3ccc(OC)cc3)c(=O)[nH]c2c1 (centres undefined) do in these assays?
HCMV antiviral: -21

What do the screens show for `Cc1ccc(C)c(Oc2coc3cc(OCC(=O)Nc4ccccc4C(C)C)ccc3c2=O)c1`?
Pf growth 48h: 13µM*; HCV inhibitor: inconclusive; Pf growth 96h: 7.4µM*

How did CC(C)(C)n1[nH]c2c3c(ccc2c1=O)C(=O)c1ccccc1C3=O do in these assays?
Pf growth 48h: 1.3µM*; HCV inhibitor: inconclusive; HCMV antiviral: 17

What do the screens show for `CCOC(=O)c1c(-c2ccccc2)csc1NC(=O)CSc1nc(C)cc(C)n1`?
Pf growth 48h: 13µM*; HCV inhibitor: inconclusive; HCMV antiviral: -82*; Pf growth 96h: inconclusive

Assay outcomes: PubChem, National Center for Advancing Translational Sciences (NCATS)
